From PubChem BioAssay
Hits are enriched below; roughly 18% of the tested compounds scored in any of these assays.
HepG2 tox = qHTS for Inhibitors of TGF-b: Cytotox Counterscreen | HepG2 CAGA-GFP viability, ATP luminescence, 18 h | Potency, µM (series often up to 46.1 µM), without a hit: at the top dose activity change, negative = cytotoxicity, actives largely listed as cytotoxic | actives 0.76% (n = 410,000) | AID 588856, 2011; also: potency is read from the fitted curve at half-maximal effect
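HepG2 CAGA-GFP cells (1000/well, DMEM with 1% FBS) received compound, then TGF-beta at 500 pg/mL final, and were incubated 18 hours at 37 degrees C. Viability was read by CellTiter-Glo luminescence. Media-only wells were set as complete cell-killing and DMSO as no toxicity.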
DT40 TDP1 no CPT = qHTS for Inhibitors of human tyrosyl-DNA phosphodiesterase 1 (TDP1): qHTS in cells in absence of CPT | DT40 Tdp1-/- hTDP1 cells, no CPT, ATP luminescence, 48 h | Potency, µM (series often up to 46.2 µM), for the others: at the top dose activity change, negative = growth inhibition, actives largely listed as inhibitors | actives 15% (n = 420,000); also: potency is read from the fitted curve at half-maximal effect; % is scaled to controls: 0 for no effect and ±100 for the full control effect; nearly all actives have a fitted effect of over 55% in size
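A cellular qHTS used chicken DT40 cells lacking endogenous Tdp1 but carrying stably transfected human TDP1. Compounds were applied without camptothecin, and cell growth kinetics were judged by ATP-dependent luminescence after ≥48 hr.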
IL1B secr inh = qHTS for Inhibitors of Inflammasome Signaling: IL-1-beta AlphaLISA Primary Screen. THP-1 LPS/ATP IL-1B secretion, AlphaLISA, 16 h; hits give low values. activity change, % at 57.5 µM. actives 4.7% (n = 360,000). AID 743279, 2014; in the data active = activity change below about -50%; inconclusive = mostly about -30% to -49%; also: % is scaled to controls: 0 for no effect and ±100 for the full control effect
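Secreted IL-1B measured by AlphaLISA bead assay after 16 h compound exposure of THP-1 cells; compounds (final up to 57.5 uM) added 1 h before LPS (250 ng/mL) and ATP (1.25 mM) stimulation; lower signal means less secretion.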
TDP1 block = qHTS Assay for Inhibitors of Tyrosyl-DNA Phosphodiesterase (TDP1) | Tyrosyl-DNA phosphodiesterase 1 (Homo sapiens), Q9NUW8 | recombinant TDP1, AlphaScreen DNA substrate cleavage | Potency, µM (top dose mostly 130 µM), for the others: at the highest dose activity change, negative = inhibition, most hits filed as inhibitors | actives 0.28% (n = 350,000); also: potency is read from the fitted curve at half-maximal effect; % is scaled to controls: 0 for no effect and ±100 for the full control effect; nearly all actives have a fitted effect of over 40% in size
Target sequence (Q9NUW8 whole entry, looked up): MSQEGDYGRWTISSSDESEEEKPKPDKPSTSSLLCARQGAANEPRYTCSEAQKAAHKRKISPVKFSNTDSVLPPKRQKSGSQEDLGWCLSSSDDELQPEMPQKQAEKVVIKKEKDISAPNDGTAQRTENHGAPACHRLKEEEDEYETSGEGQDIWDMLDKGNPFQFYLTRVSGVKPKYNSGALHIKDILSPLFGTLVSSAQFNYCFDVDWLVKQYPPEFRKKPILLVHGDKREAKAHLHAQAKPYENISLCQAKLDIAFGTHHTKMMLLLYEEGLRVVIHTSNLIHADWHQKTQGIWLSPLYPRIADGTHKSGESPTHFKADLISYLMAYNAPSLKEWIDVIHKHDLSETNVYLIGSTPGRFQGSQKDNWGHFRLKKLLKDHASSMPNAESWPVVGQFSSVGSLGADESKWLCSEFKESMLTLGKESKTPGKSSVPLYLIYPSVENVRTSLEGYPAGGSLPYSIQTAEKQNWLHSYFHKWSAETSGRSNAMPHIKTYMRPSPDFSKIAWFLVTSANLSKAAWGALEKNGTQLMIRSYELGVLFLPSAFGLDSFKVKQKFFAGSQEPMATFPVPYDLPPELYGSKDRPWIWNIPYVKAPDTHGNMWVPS
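AlphaScreen read-out: signal falls as enzyme removes the 3' tyrosine-FITC from a 5'-biotinylated DNA oligo (15 nM, 5 min, RT). Enzyme was E. coli-made recombinant Tdp1 at 1 nM, exposed to compound for 15 min beforehand; beads 10 ug/ml, 10 min.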
TGFb inhibitor = qHTS for Inhibitors of TGF-b; actives 1.2% (n = 410,000); HepG2 CAGA-GFP TGF-b/SMAD3 reporter, GFP fluorescence, 18 h; TGF-beta stimulated, 500 pg/mL final; Potency, µM (highest dose often 46.1 µM), for inactives: at the top dose activity, negative = inhibition, usual class: inhibitors; AID 588855, 2011; also: potency is read from the fitted curve at half-maximal effect; % is scaled to controls: 0 for no effect and ±100 for the full control effect; nearly all actives have a fitted effect of over 65% in size
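HEPG2 CAGA-GFP reporter cells (1000/well, DMEM with 1% FBS) received compounds, then recombinant TGF-beta at 500 pg/mL final for 18 hours at 37 degrees C. Per-cell GFP summed per well was normalised to unstimulated and stimulated DMSO controls before curve fitting.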
TDP1 cell CPT = qHTS for Inhibitors of human tyrosyl-DNA phosphodiesterase 1 (TDP1): qHTS in cells in presence of CPT | chicken DT40 Tdp1-/-;hTDP1 cells + 20 nM CPT, ATP luminescence, 48 h | actives 12% (n = 420,000) | AID 686979, 2013 | Potency, µM (doses to about 46.2 µM), for the others: at the top dose activity change, negative = growth inhibition, usual class: inhibitors; also: potency is read from the fitted curve at half-maximal effect; % is scaled to controls: 0 for no effect and ±100 for the full control effect; nearly all actives have a fitted effect of over 55% in size
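Cell growth measured by CellTiter-Glo luminescence after a minimum 48 h, 37 C compound exposure with 20 nM CPT in Tdp1-knockout DT40 cells stably expressing hTDP1, seeded 400/well; qHTS titration format.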
Starred values were filed as active, the others as inactive; ! = not active in a repeat; [ ] = another dose, or the depositor's remark. Unless noted, calls follow the shape of the dose curve; as a rule, active = well fitted curve in the direction sought with a large enough effect; inconclusive = small, poorly fitted or top-dose-only effect, or another doubt; inactive = no such curve, though single readings can be large; an effect the other way counts as inactive or inconclusive.

CN(c1ccc(Cl)cc1)S(=O)(=O)c1nnc(NC(=O)C2CCCCC2)s1 was read as HepG2 tox -45%, DT40 TDP1 no CPT -21%, TDP1 block 0%, TGFb inhibitor inconclusive and TDP1 cell CPT -11%.
Screening CC1(C)c2ccccc2C(=O)c2ccccc21 returned HepG2 tox 1%, DT40 TDP1 no CPT inconclusive, IL1B secr inh -19, TGFb inhibitor 21% and TDP1 cell CPT -30%.
Screening CCOC(=O)C1(CCc2ccccc2)CCN(C(=O)c2cccc(C)n2)CC1 returned HepG2 tox -29%, DT40 TDP1 no CPT inconclusive, IL1B secr inh 26, TGFb inhibitor inconclusive and TDP1 cell CPT inconclusive.
`COc1ccc(C)cc1NC(=O)CNC(c1ccccc1)c1ccccc1` gave HepG2 tox -28%, DT40 TDP1 no CPT inconclusive, IL1B secr inh -6, TGFb inhibitor -16% and TDP1 cell CPT inconclusive.
`CC(C)CC(=O)NC(c1ccccc1)c1c(O)ccc2ccccc12` (stereo not given) gave HepG2 tox -4%, DT40 TDP1 no CPT inconclusive, IL1B secr inh -80*, TGFb inhibitor inconclusive and TDP1 cell CPT inconclusive.
`Cc1ccc(NC(=O)c2sc(-n3nc(C)c(CCC(C)C)c3C)nc2C)cc1C` gave HepG2 tox 0%, DT40 TDP1 no CPT inconclusive, TDP1 block -4%, TGFb inhibitor 2% and TDP1 cell CPT inconclusive.
`CCCCc1cc(=O)oc2cc(OCC(=O)Nc3cccnc3)c(Cl)cc12` gave HepG2 tox 3%, DT40 TDP1 no CPT inconclusive, IL1B secr inh 23, TDP1 block -7%, TGFb inhibitor 0% and TDP1 cell CPT inconclusive.
Screening CSc1nnc(NC(=O)c2nc(S(=O)(=O)Cc3ccccc3F)ncc2Cl)s1 returned HepG2 tox -60%, DT40 TDP1 no CPT -84%, IL1B secr inh -101*, TDP1 block 3%, TGFb inhibitor inconclusive and TDP1 cell CPT 2.9µM*.
Screening Cn1c(=O)oc2cc(S(=O)(=O)Nc3ccc(F)cc3)ccc21 returned HepG2 tox 4µM*, DT40 TDP1 no CPT 4%, IL1B secr inh 10, TGFb inhibitor 8% and TDP1 cell CPT -23%.
Cc1cccc(C)c1NC(=O)CNC(=O)Cn1nc(C)c(C)c(C#N)c1=O was read as HepG2 tox -37%, DT40 TDP1 no CPT -3%, IL1B secr inh -15, TDP1 block 0%, TGFb inhibitor 5% and TDP1 cell CPT 9%.
For CCOC(=O)C1CCN(c2nc3c(S(=O)(=O)c4ccc(Br)cc4)nnn3c3ccsc23)CC1 the results were HepG2 tox 0%, DT40 TDP1 no CPT inconclusive, TDP1 block -3%, TGFb inhibitor inconclusive and TDP1 cell CPT inconclusive.
For NC(=O)c1cc(S(=O)(=O)N2CCCC2)ccc1OCCOc1ccccc1 the results were HepG2 tox 6%, DT40 TDP1 no CPT -22%, IL1B secr inh -51*, TDP1 block 1%, TGFb inhibitor 0% and TDP1 cell CPT -5%.
For CCOc1ccc(-n2ccnc(SCC(=O)NCCc3ccccc3)c2=O)cc1 the results were HepG2 tox -4%, DT40 TDP1 no CPT inconclusive, IL1B secr inh 2, TGFb inhibitor -4% and TDP1 cell CPT inconclusive.
Screening CCCCCC(=O)Nc1nc(C)c(-c2csc(Nc3ccccc3OC)n2)s1 returned HepG2 tox -4%, DT40 TDP1 no CPT 18µM*, IL1B secr inh -8, TDP1 block 9%, TGFb inhibitor -19% and TDP1 cell CPT 23µM*.
For CCc1ccc(N2CSC3=C(C#N)C(c4cccs4)CC(=O)N3C2)cc1 (stereo not given) the results were HepG2 tox -25%, DT40 TDP1 no CPT 16µM*, IL1B secr inh -2, TDP1 block 0%, TGFb inhibitor 0% and TDP1 cell CPT inconclusive.
For COc1ccc(CCNC(=O)C2CCCN(c3ncnc4c3nc3n4CCCCC3)C2)c(OC)c1 (stereo not given) the results were HepG2 tox -10%, DT40 TDP1 no CPT inconclusive, IL1B secr inh -19, TDP1 block 6%, TGFb inhibitor -2% and TDP1 cell CPT inconclusive.
C1CCC(NC(=NC2C3CC4CC(C3)CC2C4)N2CCOCC2)CC1 (stereo not given) was read as DT40 TDP1 no CPT 23µM*, TDP1 block 6% and TDP1 cell CPT 29µM*!.
`Cc1cccc(NC(=S)NC(C)CCc2ccccc2)c1` (stereo not given) gave HepG2 tox -34%, DT40 TDP1 no CPT inconclusive, IL1B secr inh -96*, TDP1 block 5%, TGFb inhibitor -23% and TDP1 cell CPT inconclusive.
Screening CNC(=O)CSc1nc2ccccc2c(=O)n1-c1cc(OC)ccc1OC returned HepG2 tox -1%, DT40 TDP1 no CPT -25%, IL1B secr inh inconclusive, TDP1 block 1%, TGFb inhibitor -6% and TDP1 cell CPT -24%.
For Cc1cc(C)cc(Cn2c3ccc(NC(=O)NCc4ccccc4)cc3c(=O)n2C)c1 the results were HepG2 tox -14%, DT40 TDP1 no CPT inconclusive, IL1B secr inh -20, TGFb inhibitor 3% and TDP1 cell CPT inconclusive.
For COc1ccccc1NC(=O)Nc1nc(C(N)CCc2ccccc2)cs1 (stereo not given) the results were HepG2 tox 10µM*, DT40 TDP1 no CPT 13µM*, IL1B secr inh -29, TGFb inhibitor 11µM* and TDP1 cell CPT inconclusive.
O=C(c1cccc(Cl)c1)N1CCN(c2ccc3c(c2)C2CC3CCN2C(=O)OCc2ccccc2)CC1 (stereo not given) was read as HepG2 tox 0%, DT40 TDP1 no CPT 15µM*, IL1B secr inh -29, TGFb inhibitor 11µM* and TDP1 cell CPT inconclusive.
COc1ccc(C2NC(=O)NC(C)=C2C(=O)OCc2ccc3c(c2)OCO3)cc1OC (stereo not given) was read as HepG2 tox 5%, DT40 TDP1 no CPT inconclusive, IL1B secr inh -15, TDP1 block 2%, TGFb inhibitor 40% and TDP1 cell CPT inconclusive.
For CCN(CC)S(=O)(=O)c1ccc(N2CCOCC2)c(NC(=O)C2CC2)c1 the results were HepG2 tox 0%, DT40 TDP1 no CPT 3%, IL1B secr inh 3, TDP1 block -8%, TGFb inhibitor -1% and TDP1 cell CPT 8%.
